Screening data deposited in PubChem by National Center for Advancing Translational Sciences (NCATS).
Most compounds without a hit are left out; they make up all but 15% or so of the library.
Gal4-VP16 FLuc: counter-screen for ROR gamma inhibitors: Gal4-VP16 reporter; Drosophila S2 Gal4-VP16 UAS-luciferase, luminescence, 20 h; AID 2546; 310,000 compounds, 3.5% hits; Potency, µM (series often up to 53.6 µM), most hits filed as inhibitors;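 further: Gal4-VP16 expression switched on by copper sulfate through the metallothionein promoter; nearly all actives have a fitted effect of over 50% in size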
DT40 TDP1 no CPT: qHTS for Inhibitors of human tyrosyl-DNA phosphodiesterase 1 (TDP1): qHTS in cells in absence of CPT | DT40 Tdp1-/- hTDP1 cells, no CPT, ATP luminescence, 48 h | Potency, µM (series often up to 46.2 µM), hits mostly inhibitors | 420,000 compounds, 15% hits | AID 686978, 2013; further: nearly all actives have a fitted effect of over 55% in size
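Seeded 400 DT40-hTDP1 cells/well (vehicle DMSO, no 20 nM CPT); pinned compounds; ≥48 hr at 37 °C; CellTiter-Glo luminescence as viability measure.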
ELG1 repair inh: inhibitors of ELG1-dependent DNA repair in HEK293T cells; 330,000 compounds, 2.3% hits; Potency, µM (highest dose often 46.1 µM), hits mostly inhibitors; HEK293T ELG1-luciferase reporter, luminescence, 16 h; DNA damage induced by 5-fluorouridine; AID 504467; further: nearly all actives have a fitted effect of over 55% in size
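Overnight (16 hr) co-exposure of 2,000 cells/well to 5-fluorouridine and compound at 37 °C preceded detection. Luciferase was quantified via ONE-Glo luminescence; loss of signal denotes inhibition.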
DT40 TDP1 CPT: growth inhibition of DT40 Tdp1-/-;hTDP1 cells with camptothecin (screen for TDP1 inhibitors) | chicken DT40 Tdp1-/-;hTDP1 cells + 20 nM CPT, ATP luminescence, 48 h | 420,000 compounds, 12% hits | Potency, µM (highest dose often 46.2 µM), usual class: inhibitors | AID 686979; further: nearly all actives have a fitted effect of over 55% in size
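Chicken DT40 Tdp1-/- cells complemented with human TDP1, 400 cells/well, exposed to compounds plus 20 nM camptothecin for at least 48 h at 37 C; viability read as ATP content by CellTiter-Glo luminescence.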
RORgamma inh: blocks mouse ROR gamma transcriptional activity | Potency, µM (doses to about 53.6 µM), most hits filed as inhibitors | 310,000 compounds, 5.4% hits | AID 2551 | Drosophila S2 Gal4-RORgamma UAS-luciferase reporter, 20 h | P51450; further: nearly all actives have a fitted effect of over 60% in size
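A Gal4/UAS one-hybrid system in insect cells: metallothionein-promoter Gal4–ROR gamma fusion plus Photinus luciferase reporter. Copper sulfate 700 uM final, 20 hr ambient incubation, luminescent detection after 10 min with reagent.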
ALOX12 inh: blocks human arachidonate 12S-lipoxygenase. 580,000 compounds, 1.1% hits. P18054. Potency, µM (top dose mostly 108 µM), hits mostly inhibitors. purified 12hLO, xylenol orange hydroperoxide absorbance
Target sequence (P18054 whole entry, looked up): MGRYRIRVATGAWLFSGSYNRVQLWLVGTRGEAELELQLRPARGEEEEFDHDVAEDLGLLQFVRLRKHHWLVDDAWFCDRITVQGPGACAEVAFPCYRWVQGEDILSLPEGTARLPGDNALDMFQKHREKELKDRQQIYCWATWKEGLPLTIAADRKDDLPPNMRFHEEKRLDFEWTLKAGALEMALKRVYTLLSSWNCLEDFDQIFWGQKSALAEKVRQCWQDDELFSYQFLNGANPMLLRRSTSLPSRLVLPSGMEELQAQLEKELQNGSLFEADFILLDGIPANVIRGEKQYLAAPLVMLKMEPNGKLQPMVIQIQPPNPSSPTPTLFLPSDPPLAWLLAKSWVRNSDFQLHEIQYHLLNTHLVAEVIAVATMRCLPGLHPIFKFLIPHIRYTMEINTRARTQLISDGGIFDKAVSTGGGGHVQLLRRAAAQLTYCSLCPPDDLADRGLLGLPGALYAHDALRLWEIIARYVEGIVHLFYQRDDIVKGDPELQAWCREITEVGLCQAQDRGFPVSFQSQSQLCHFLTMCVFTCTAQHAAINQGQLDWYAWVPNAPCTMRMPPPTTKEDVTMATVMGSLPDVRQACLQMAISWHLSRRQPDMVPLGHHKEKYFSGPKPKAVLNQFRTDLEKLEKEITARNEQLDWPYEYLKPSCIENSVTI
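Purified human 12hLO (150 nM final) in 25 mM Hepes, 0.01% Triton X-100, pH 7.0 was preincubated 15 min at room temperature with compound. Then 40 uM arachidonic acid was added, 30 min. Hydroperoxide was read by Fe-XO absorbance ratio 573/405 nm.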
Hits are given with their value; - = inactive; ? = inconclusive; . = not tested or not shown; [ ] = dose if it differs, or a comment. The call rests on the fitted dose curve; in most records, active means well fitted curve in the direction sought with a large enough effect; inconclusive means small, poorly fitted or top-dose-only effect, or another doubt; inactive means no such curve, though single readings can be large; an effect the other way counts as inactive or inconclusive.

SMILES	Gal4-VP16 FLuc	DT40 TDP1 no CPT	ELG1 repair inh	DT40 TDP1 CPT	RORgamma inh	ALOX12 inh
O=C(NCc1cccs1)c1cc(-c2cccc(C(F)(F)F)c2)c2nncn2n1	.	.	.	.	.	-[6.33 µM]
CCOC(=O)c1c(C)[nH]c(CCC(=O)Nc2ccc(Cl)cc2C)c1C	.	?	.	-	.	-
COc1ccc(/C=C(/C(=O)NCc2ccccc2)c2ccccc2)cc1	-	21µM	?	?	-	-
COc1cc(OC)cc(C(=O)N[C@@H]2CN(C3CCOCC3)C[C@H]2CN(C)C)c1	.	.	.	.	.	-
CCOC(=O)C1=C[C@@H](C(C)C)N(S(=O)(=O)c2ccc([N+](=O)[O-])cc2)[C@H]1c1ccccc1	.	?	.	?	.	-
Cc1nnc([C@@H]2CC(F)(F)CN2C(=O)COc2ccccc2)o1	.	.	.	.	.	-
CCCCCCCCS(=O)(=O)CCSCCO	.	.	.	.	.	-
CN(C)/C=C/C(=O)c1ccn(S(=O)(=O)c2ccccc2)c1	-	-	-	-	-	50µM
COC(=O)c1c(C)[nH]c(C(=O)/C=C/c2cccc(Cl)c2)c1C	?	?	?	?	8.91µM	-
COc1ccccc1N(CC(=O)Nc1ccc(C)c(Cl)c1)S(=O)(=O)c1ccc(C)cc1	.	18.4µM	.	20.6µM	.	-
Cc1ccc2c(C)c(C(=O)N(Cc3cccs3)C3CCS(=O)(=O)C3)oc2c1 (centres undefined)	-	?	?	?	-	-
NC(c1csc(NC(=O)c2cccc(OC(F)(F)F)c2)n1)c1ccccc1Cl (centres undefined)	.	5.8µM	.	4.1µM	.	?
CSc1ccc(/C=C2\N=C(c3ccccc3)OC2=O)cc1	.	.	.	.	.	-
O=C(CCCN1C(=O)/C(=C\c2cccs2)SC1=S)Nc1ccccc1O	.	?	.	?	.	-
O=C(CCC1CCN(C(=O)c2ccccc2F)CC1)NCC1CCCCC1	.	.	.	.	.	-
COc1ccc(Cc2nc3ccc(C(=O)N4CCCC4)cc3o2)cc1	-	-	?	-	-	-
COc1ccccc1NC(=O)Cn1nnc(C(=O)NCc2cccs2)c1N	-	0.461µM	-	0.581µM	-	-
COC1CCOC2(CCN(C(=O)Nc3cccc(F)c3)CC2)C1 (centres undefined)	.	.	.	.	.	-
COc1cc(OC)c2ccc(=O)oc2c1C(CCN1CCCC1)c1ccc2c(c1)OCO2 (centres undefined)	-	18µM	-	?	-	-
COC(=O)c1ccc(CNC(=O)Nn2cnc3ccccc32)cc1	.	.	.	.	.	-
O=[N+]([O-])c1ccccc1S(=O)(=O)NC1CCCCCCC1	-	16µM	-	-	?	-
Cc1noc(C)c1C(=O)N1CCC(c2nnc(CN(C)C)n2C)CC1	.	.	.	.	.	-
CC(C)(C)NC(=O)c1oc2ccccc2c1COc1ccccc1	?	13µM	-	?	?	-
Cc1ccccc1C1(O)CCN(C(=O)c2ccc(C#CC(C)(C)O)o2)C1 (centres undefined)	.	.	.	.	.	-
COC(=O)c1ccc(NC(=O)c2cccc(N3C(=O)C4C5C=CC(C6CC56)C4C3=O)c2)cc1 (centres undefined)	-	7.3µM	?	8.2µM	?	-
SMILES	Gal4-VP16 FLuc	DT40 TDP1 no CPT	ELG1 repair inh	DT40 TDP1 CPT	RORgamma inh	ALOX12 inh
CCNC(=O)Nc1ccc(OCC(=O)NCc2cccs2)nc1	.	.	.	.	.	-
COc1cccc(CCC(=O)N2CCC3(CC2)NC(=O)N(c2ccccc2)N3)c1	.	.	.	.	.	2.51µM
O=C1C2C3C=CC(C3)C2C(=O)N1c1ccccc1 (centres undefined)	-	-	-	-	-	-
CCOc1ccccc1NC(=O)C(NS(=O)(=O)c1cccc2nsnc12)c1ccccc1 (centres undefined)	.	?	.	-	.	-
Cc1ccc(C(=O)N(Cc2nc3ccccc3c(=O)[nH]2)C2CCCC2)cc1	7.1µM	?	-	13µM	-	-
CC(C)C[C@@H]1NC(=O)[C@H](Cc2ccccc2)N(C)C(=O)[C@H](C)NC(=O)c2ccccc2NC(=O)[C@H](Cc2ccc(O)cc2)N(C)C1=O	-	15µM	6.5µM	16µM	-	-
C#CCNC(=O)c1cc(-c2cccc(C(F)(F)F)c2)c2nncn2n1	.	.	.	.	.	-[6.33 µM]
CC(=O)c1cccc(OCCCOc2cccc3cccnc23)c1	-	16.4µM	-	?	-	-
NC(=O)CC(NC(=O)c1ccccc1)c1ccc(NCC2CC2)c([N+](=O)[O-])c1 (centres undefined)	-	?	-	23µM	?	-
COc1ccccc1NC(=O)/C(N=Nc1ccc(C)c(S(=O)(=O)Nc2ccccc2Cl)c1)=C(\C)O	.	18.4µM	?	18.4µM	.	-
CCCCCC(=O)N1C[C@@H](n2cc(-c3ccc(F)cc3)nn2)[C@H](O)C[C@@H]1c1ccc(Cl)cc1	.	12µM	.	15µM	.	-
CCOc1ccc(OCCCC(=O)N2CCN(S(=O)(=O)c3ccc(Cl)cc3)CC2)cc1	.	?	-	?	.	45µM
CCN(CC)c1cc(C)c2cc(NC(=O)c3ccc(Br)o3)ccc2n1	-	?	?	?	-	-
CN(c1ccccc1)c1nc(C#N)nc(N2CCOCC2)n1	.	10µM	.	13µM	.	.
CCCCn1c(N)c(-c2nc3ccccc3s2)c2c([N+](=O)[O-])nn(C)c(=O)c21	-	?	1µM	?	-	-
Cc1cc(Cl)ccc1NC(=O)CN(c1ccccc1F)S(=O)(=O)c1ccccc1	.	.	.	.	.	-
CCCCCCCCS(=O)CCCCCCCO (centres undefined)	.	.	.	.	.	-
COc1ccc(S(=O)(=O)c2cc3ccc(OC)cc3oc2=O)cc1	.	.	.	.	.	-
C[C@@H]1OC(C2CCCCC2)N(C)[C@H]2C[C@H]3c4[nH]c5ccccc5c4CCN3C[C@@H]12 (some centres undefined)	.	?	.	20.6µM	.	-
Cn1nc(C(F)(F)F)c(-c2ccc(F)cc2)c1NC(=O)Nc1ccc(F)cc1	-	15µM	-	16µM	?	-
Cc1ccc2c(C)c(CCC(=O)Nc3ccccc3Cl)c(=O)oc2c1	.	.	.	.	.	-
Cc1cccc(NC(=O)NC2CCSc3ccccc32)c1 (centres undefined)	.	.	.	.	.	-
COc1ccc(NC(=O)C2(C)Cc3c(-c4cccc(C(F)(F)F)c4)ccnc3O2)cn1 (centres undefined)	.	2.9µM	.	5.2µM	.	-
COc1ccc(OC)c(CNC(=O)CCCn2c(=O)c3cccn3c3cccnc32)c1	.	-	.	-	.	?
CC(C)CNc1oc(-c2ccc([N+](=O)[O-])cc2)nc1C#N	.	.	.	.	.	-
Cc1noc(NC(=O)c2ccc(Cl)c(Cl)c2)c1Cl	18µM	?	-	-	?	-
